# From PubChem BioAssay (NCI)
# About 79,000 compounds went through this panel and 15% of them were active in at least one assay; those are over-represented in the sample as a whole. A number with no mark means an inactive call. The source made the active and inactive calls. No stated cut-off is given here; in the data, active means growth inhibition above about 70%; inactive means the rest.
# Key:
# [1] = NCI Yeast Anticancer Drug Screen. Data for the rad52 strain (AID 147);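 further: 0% = growth of vehicle-treated control cultures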; conditions: S. cerevisiae rad52 mutant growth inhibition, active compounds read high
# In short: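 Genetically altered yeast (DNA damage repair defect) treated with compound; inhibition calculated relative to vehicle.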
# [2] = NCI Yeast Anticancer Drug Screen. Data for the wt1 strain (AID 149);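 further: 0% = growth of vehicle-treated wt1 cultures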; conditions: S. cerevisiae wt1 strain (SPY 50644) growth inhibition, active compounds read high
# In short: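 Growth inhibition read against vehicle controls after compound exposure of the wt1 yeast strain.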
# [3] = NCI Yeast Anticancer Drug Screen. Data for the rad50EPP+ strain (AID 151);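 further: 0% = growth of vehicle-treated control cultures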; conditions: S. cerevisiae rad50 mutant strain, active compounds read high
# In short: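 Strain rad50EPP+; compound exposure; % growth inhibition vs vehicle.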
# [4] = NCI Yeast Anticancer Drug Screen. Data for the mgt1 strain (AID 153); conditions: S. cerevisiae mgt1 mutant growth inhibition, active compounds read high
# In short: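 Read-out: yeast growth inhibition vs vehicle control. Strain mgt1, drawn from a panel altered in DNA damage repair or cell cycle control.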
# [5] = NCI Yeast Anticancer Drug Screen. Data for the rad50 strain (AID 155);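 further: 0% = growth of vehicle-only cultures of the same strain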; conditions: S. cerevisiae rad50 strain growth inhibition, active compounds read high
# In short: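 Readout: growth inhibition relative to vehicle-treated cultures. Compound exposure was carried out in a genetically defined yeast strain deficient in DNA damage repair.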
# [6] = NCI Yeast Anticancer Drug Screen. Data for the mec2-1 strain (AID 157); conditions: S. cerevisiae mec2-1 strain, active compounds read high
# In short: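 Cells of the genetically defined mec2-1 yeast strain are incubated with test compound. Inhibition of growth is calculated against vehicle-treated controls.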
# [7] = NCI Yeast Anticancer Drug Screen. Data for the rad14 strain (AID 159);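 further: 0% = growth of vehicle-treated control cultures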; conditions: S. cerevisiae rad14 strain growth inhibition, active compounds read high
# In short: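 Growth inhibition vs vehicle controls; genetically altered yeast strain (DNA damage repair defect) treated with test compounds.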
# [8] = NCI Yeast Anticancer Drug Screen. Data for the sgs1 mgt1 strain (AID 161);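 further: 0% = growth of cultures given vehicle only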; conditions: S. cerevisiae sgs1 mgt1 strain, active compounds read high
# In short: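 Mutant yeast exposed to compound; growth scored against vehicle-only wells.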
# [9] = NCI Yeast Anticancer Drug Screen. Data for the CLN2oe strain (AID 163);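 further: 0% = growth of vehicle-only control cultures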; conditions: S. cerevisiae CLN2oe strain, active compounds read high
# In short: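 Strain altered in cell-cycle control, incubated with compound; growth compared to solvent-treated controls.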
# [10] = NCI Yeast Anticancer Drug Screen. Data for the bub3 strain (AID 167); conditions: S. cerevisiae bub3 mutant strain, active compounds read high
# In short: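 Readout: yeast growth inhibition, expressed relative to vehicle-only wells. The test organism is a mutant strain from a panel with lesions in DNA repair or checkpoint genes.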
# [11] = NCI Yeast Anticancer Drug Screen. Data for the wt2 strain (AID 169);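 further: 0% = growth of vehicle-treated yeast cultures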; conditions: S. cerevisiae wt2 strain growth inhibition, active compounds read high
# In short: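 Steps: yeast strain treated with compound; growth recorded; inhibition calculated relative to cultures given vehicle alone.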
# [12] = NCI Yeast Anticancer Drug Screen. Data for the mlh1 strain (AID 171);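 further: 0% = growth of vehicle-treated control cultures of the same strain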; conditions: S. cerevisiae mlh1 strain growth inhibition, active compounds read high
# In short: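 Yeast screen: mutant strain plus compound, growth scored against vehicle control wells.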
# [13] = NCI Yeast Anticancer Drug Screen. Data for the sgs1 strain (AID 173);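 further: 0% = growth of vehicle-only control cultures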; conditions: S. cerevisiae sgs1 mutant, active compounds read high
# In short: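 Inhibition of yeast growth served as the measure. The mutant strain was treated with each compound, and growth was normalised to cultures receiving vehicle alone.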
# [14] = NCI Yeast Anticancer Drug Screen. Data for the mlh1 rad18 strain (AID 175); conditions: S. cerevisiae mlh1 rad18 strain growth inhibition, active compounds read high
# In short: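 Compound-treated yeast growth, normalised to vehicle controls. Strain bears defined DNA repair mutations.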
# [15] = NCI Yeast Anticancer Drug Screen. Data for the rad18 strain (AID 177); conditions: S. cerevisiae rad18 mutant growth inhibition, active compounds read high
# In short: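 Inhibition values reflect reduced yeast growth compared with vehicle-treated controls, using a strain engineered with a DNA damage repair defect.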
# [16] = at 5.0 µM (retest, dose inferred, filed as 0.5)
# [17] = at 50.0 µM (retest, dose inferred, filed as 5.0)
structure (smiles),measurement,setting,value
O=C(Nc1ccc(Cl)cc1)Nc1nnc2nc(C(C(=O)c3cccc([N+](=O)[O-])c3Cl)c3nc4nnc(NC(=O)Nc5ccc(Cl)cc5)n4[nH]c3=O)c(=O)[nH]n12,growth inhibition,[1]; at 1.2 µM,2%
same,growth inhibition,[1]; at 3.7 µM,2%
same,growth inhibition,[1]; at 11.0 µM,2%
same,growth inhibition,[1]; at 33.0 µM,4%
same,growth inhibition,[1]; at 100.0 µM,52%
same,growth inhibition,[2]; at 1.2 µM,1%
same,growth inhibition,[2]; at 3.7 µM,1%
same,growth inhibition,[2]; at 11.0 µM,3%
same,growth inhibition,[2]; at 33.0 µM,-1%
same,growth inhibition,[2]; at 100.0 µM,30%
same,growth inhibition,[3]; at 1.2 µM,4%
same,growth inhibition,[3]; at 3.7 µM,5%
same,growth inhibition,[3]; at 11.0 µM,8%
same,growth inhibition,[3]; at 33.0 µM,23%
same,growth inhibition,[3]; at 100.0 µM,29%
same,growth inhibition,[4]; at 1.2 µM,0%
same,growth inhibition,[4]; at 3.7 µM,1%
same,growth inhibition,[4]; at 11.0 µM,0%
same,growth inhibition,[4]; at 33.0 µM,15%
same,growth inhibition,[4]; at 100.0 µM,47%
same,growth inhibition,[5]; at 1.2 µM,1%
same,growth inhibition,[5]; at 3.7 µM,0%
same,growth inhibition,[5]; [16],-12%
same,growth inhibition,[5]; at 11.0 µM,2%
same,growth inhibition,[5]; at 33.0 µM,2%
same,growth inhibition,[5]; [17],10%
same,growth inhibition,[5]; at 50.0 µM,99.5% (active)
same,growth inhibition,[5]; at 100.0 µM,31%
same,growth inhibition,[6]; at 1.2 µM,-4%
same,growth inhibition,[6]; at 3.7 µM,-2%
same,growth inhibition,[6]; [16],-2%
same,growth inhibition,[6]; at 11.0 µM,-12%
same,growth inhibition,[6]; at 33.0 µM,0%
same,growth inhibition,[6]; [17],10%
same,growth inhibition,[6]; at 50.0 µM,99.5% (active)
same,growth inhibition,[6]; at 100.0 µM,68%
same,growth inhibition,[7]; at 1.2 µM,0%
same,growth inhibition,[7]; at 3.7 µM,-3%
same,growth inhibition,[7]; at 11.0 µM,0%
same,growth inhibition,[7]; at 33.0 µM,1%
same,growth inhibition,[7]; at 100.0 µM,56%
same,growth inhibition,[8]; [16],2%
same,growth inhibition,[8]; [17],28%
same,growth inhibition,[8]; at 50.0 µM,99% (active)
same,growth inhibition,[9]; at 1.2 µM,-6%
same,growth inhibition,[9]; at 3.7 µM,-8%
same,growth inhibition,[9]; at 11.0 µM,-5%
same,growth inhibition,[9]; at 33.0 µM,-12%
same,growth inhibition,[9]; at 100.0 µM,37%
same,growth inhibition,[10]; at 1.2 µM,-5%
same,growth inhibition,[10]; at 3.7 µM,-5%
same,growth inhibition,[10]; [16],-22%
same,growth inhibition,[10]; at 11.0 µM,-7%
same,growth inhibition,[10]; at 33.0 µM,-8%
same,growth inhibition,[10]; [17],22%
same,growth inhibition,[10]; at 50.0 µM,99.5% (active)
same,growth inhibition,[10]; at 100.0 µM,64%
same,growth inhibition,[11]; at 1.2 µM,-1%
same,growth inhibition,[11]; at 3.7 µM,-2%
same,growth inhibition,[11]; at 11.0 µM,-2%
same,growth inhibition,[11]; at 33.0 µM,-2%
same,growth inhibition,[11]; at 100.0 µM,32%
same,growth inhibition,[12]; at 1.2 µM,1%
same,growth inhibition,[12]; at 3.7 µM,-2%
same,growth inhibition,[12]; at 11.0 µM,2%
same,growth inhibition,[12]; at 33.0 µM,-1%
same,growth inhibition,[12]; at 100.0 µM,35%
same,growth inhibition,[13]; at 1.2 µM,-1%
same,growth inhibition,[13]; at 3.7 µM,0%
same,growth inhibition,[13]; at 11.0 µM,-2%
same,growth inhibition,[13]; at 33.0 µM,1%
same,growth inhibition,[13]; at 100.0 µM,60%
same,growth inhibition,[14]; [16],-20%
same,growth inhibition,[14]; [17],55%
same,growth inhibition,[14]; at 50.0 µM,99.4% (active)
same,growth inhibition,[15]; at 1.2 µM,-1%
same,growth inhibition,[15]; at 3.7 µM,-3%
same,growth inhibition,[15]; at 11.0 µM,-12%
same,growth inhibition,[15]; at 33.0 µM,-2%
same,growth inhibition,[15]; at 100.0 µM,45%
